The results in this text go back to PubChem BioAssay AID686979 (National Center for Advancing Translational Sciences (NCATS), 2013).

Screen size: about 420,000 compounds; about 50,000 (12%) were called active. Entries that show only a call come without a potency. Inconclusive results (about 26%) are left out. Calls follow the shape of the dose curve; as a rule, active = well fitted inhibition curve with a large enough effect; inconclusive = small, poorly fitted or top-dose-only effect; inactive = flat fitted curve, though single readings scatter. The sample as a whole holds a higher share of actives than the screen did.
Potency is read from the fitted curve at half-maximal effect.

This assay is described as follows: qHTS for Inhibitors of human tyrosyl-DNA phosphodiesterase 1 (TDP1): qHTS in cells in presence of CPT. Also: nearly all actives have a fitted effect of over 55% in size. As to conditions: chicken DT40 Tdp1-/-;hTDP1 cells + 20 nM CPT, ATP luminescence, 48 h; series mostly up to 46.2 µM. An outline of the steps: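 Cell growth measured by CellTiter-Glo luminescence after a minimum 48 h, 37 C compound exposure with 20 nM CPT in Tdp1-knockout DT40 cells stably expressing hTDP1, seeded 400/well; qHTS titration format.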
For `COc1ccc(C(=O)N2CCN(c3ccc(C(C)=O)cc3F)CC2)cc1S(=O)(=O)NC1CC1`, the Potency result is “inactive”.
Still for that read-out and setting: in the case of `Cc1ccn2c(=O)c(NC(=O)c3cccc4ccccc34)c(C)nc2c1` it was “inactive”.
The same measure, in the same setting: as for `O=C1CN(C(=O)COc2c(Cl)cccc2Cl)c2ccccc2N1`, the entry is “inactive”.
For the compound `C[C@H](CO)N1C[C@H](C)[C@H](CN(C)CC2CC2)Oc2ccc(NC(=O)CCN3CCOCC3)cc2C1=O`, the Potency result is “inactive”.
On the same count and under the same terms, as for `CC(=O)NCC(=O)N(C)C(C(=O)Nc1ccc2c(c1)OCCO2)c1ccccc1` (centres undefined), the entry is “inactive”.
Still for that read-out and setting: as for `CC1(C)Cc2cccc(OCC(=O)NCc3ccccc3)c2O1`, the entry is “inactive”.
On to `C#CCOCCOCCOCCNc1nc(N2CCN(C(=O)Cn3cc(CCO)nn3)CC2)nc(N2CCN(C(=O)[C@H](CCCCN)n3cc(CCCC)nn3)CC2)n1`, for which the Potency entry was “inactive”.
The same measure, in the same setting: as for `CC(=O)N1CCN(CC(=O)Nc2ccc(SC(F)F)cc2)CC1`, the entry is “inactive”; as for `Cc1cc(C)nc(NC(=O)c2cccc([N+](=O)[O-])c2)c1`, “inactive”.
Same read-out and setting: as for `CCCCc1c(-c2ccc(Cl)cc2)ncn1CCc1ccccc1OC`, the figure is 4.61 µM (active); as for `CCCCc1ccc(S(=O)(=O)NC(=O)C2(C)CCN2C(=O)c2c(C)noc2C)cc1` (centres undefined), “inactive”; as for `CCOc1cc2[nH]c(=O)n(Cc3ccc(C(=O)NCCN(CC)CC)cc3)c(=O)c2cc1OCC`, “inactive”.
As to `O=C(O)CCCN1C(=O)c2ccccc2Sc2ncccc21`, the Potency entry was “inactive”.
On the same count and under the same terms, in the case of `Cc1cccc(NC(=O)c2cc(S(=O)(=O)N3CCC4(CC3)OCCO4)ccc2F)c1` it was “inactive”; in that of `Cc1ccc(N2C(=O)CN=C2Nc2nc(C)cc(C)n2)cc1`, “inactive”; in that of `CCC(c1nnnn1C1CCCC1)N(Cc1cccs1)Cc1cc2cccc(C)c2[nH]c1=O` (centres undefined), 20.6 µM (active).
Still for that read-out and setting: as for `O=C(Nc1ccc(NC(=O)c2ccccc2F)cc1)c1ccccc1F`, the entry is “inactive”; as for `CCOC(=O)C1CCN(C(=O)Nc2cccc(OC)c2)CC1`, “inactive”; as for `Cc1ccc(NC(=O)c2oc3ccccc3c2NC(=O)Cc2cccs2)cc1`, “inactive”.
Still for that read-out and setting: as for `CCOc1ccc(S(=O)(=O)NCCSc2ccccc2)cc1`, the entry is “inactive”; as for `CCS(=O)(=O)N1Cc2ccccc2CC1C(=O)Nc1ccc(OC)cc1OC` (centres undefined), “inactive”; as for `Cc1noc(C)c1C(=O)NCCc1ccc(S(N)(=O)=O)cc1`, “inactive”.
With `CCOC(=O)N1CCN(C(=O)C2CCN(c3ncnc4c3sc3cccc(F)c34)CC2)CC1`, the Potency is 8.2 µM (active).
Same read-out and setting: in the case of `NC(=O)c1cc(-c2cccnc2)nc2ccc(Br)cc12` it was “inactive”; in that of `CC(C)(C)C(=O)COC(=O)c1cc(S(=O)(=O)N2CCCCC2)ccc1N1CCOCC1`, “inactive”; in that of `Cc1ccc(CN(C)C[C@@H]2OCc3cnnn3CCCC(=O)N([C@@H](C)CO)C[C@H]2C)cc1`, “inactive”.
On the same count and under the same terms, as for `CCOC(=O)c1ccc(NC(=O)CSc2nnc(COc3ccccc3OC)n2C)cc1`, the entry is “inactive”; as for `COc1cc(C(F)(F)F)c(C(=O)N(C)c2ccc(Cl)cc2)cn1`, “inactive”.
Turning to `COC(=O)c1cccc(-n2[nH]nnc2=S)c1`, the Potency entry was “inactive”.
The same measure, in the same setting: in the case of `COc1cc(OC)c2c(-c3cccc(-c4cccc(N)c4)c3)cc(=O)oc2c1` it was 4.61 µM (active).
Same read-out and setting: as for `CCOC(=O)c1cnc2[nH]c3ccccc3n2c1=O`, the entry is “inactive”; as for `Fc1ccccc1/C=N/n1c(-c2cccnc2)n[nH]c1=S`, “inactive”; as for `NC(=O)CC[C@@H]1NC(=O)[C@@H]2CCCN2C(=O)c2cc([N+](=O)[O-])cc(F)c2NCCC[C@@H](C(N)=O)NC1=O`, “inactive”.
The same measure, in the same setting: in the case of `Cc1cn([C@H]2C[C@H](O)[C@@H](CNC(=O)[C@H](N)Cc3cccnc3)O2)c(=O)[nH]c1=O` it was “inactive”; in that of `Cn1c(=O)cc(OCC(=O)N2CCN(c3ccccc3F)CC2)c2ccccc21`, “inactive”; in that of `CCCS(=O)(=O)c1ncc(Cl)c(C(=O)Nc2scc(-c3ccccc3)c2C(=O)OCC)n1`, 2.31 µM (active).
On to `CSCCC(NC(=O)c1ccccc1)C(=O)N1CCCCCCC1` (centres undefined), for which the Potency entry is “inactive”.
The same measure, in the same setting: as for `COc1ccc(C(=O)NCc2cn3ccccc3n2)cc1`, the entry is “inactive”.
The same measure, in the same setting: as for `CCCCN1C(=O)CCC(C(=O)O)C1c1ccc(OC)cc1` (centres undefined), the entry is “inactive”; as for `COc1cccc(OC)c1C(=O)N1CCN(Cc2cccnc2)CC1`, “inactive”; as for `COc1cc2nc(N3CCCN(C)CC3)nc(NC3CC3)c2cc1OC`, 7.94 µM (active).
The same measure, in the same setting: in the case of `CCn1ccnc1CNC(=O)CC1C(=O)NCCN1Cc1ccc(F)cc1Cl` (centres undefined) it was “inactive”.
Regarding `Cc1ccc(-c2nc(-c3ccncc3)no2)c(C)c1`, the Potency entry was “inactive”.
Same read-out and setting: in the case of `COc1ccc(CC(=O)N/N=C(\C)c2ccccn2)cc1` it was 3.66 µM (active); in that of `O=C(Nc1ccc(CN2CCOCC2)cc1)c1cc(Cl)ccc1Cl`, “inactive”.
Still for that read-out and setting: as for `COc1ccc(C(=O)OCc2cc(=O)n3ccsc3n2)cc1F`, the entry is “inactive”; as for `COc1ccc(CN2C(=O)C(CC(=O)NCCCCc3ccccc3)CC(C(=O)N3CCOCC3)=C2C)cc1` (centres undefined), “inactive”.
Still for that read-out and setting: as for `Cc1ccc(S(=O)(=O)Oc2ccc(/C=N/NC(=O)c3c(Cl)cnn3C)cc2)cc1`, the entry is “inactive”; as for `COc1ccc(NC(=O)c2cc(-c3ccc(C)cc3)on2)cc1`, “inactive”.
`c1ccc(C2c3[nH]c4ccccc4c3CCN2Cc2cccn2-c2cccnc2)nc1` (centres undefined): the Potency result is “inactive”.
On to `Cc1cc(=O)oc2c1ccc1ccccc12`, for which the Potency result was “inactive”.
The same measure, in the same setting: in the case of `CCOc1cc(NC(=S)NCCCOC)c(OCC)cc1NC(=O)c1ccco1` it was “inactive”; in that of `CCCN(CCC)CC(O)COc1ccccc1C(=O)Nc1ccccc1` (centres undefined), “inactive”; in that of `COc1ccc(OC)c(NC(=O)c2ccc3c(c2)C(=O)N(c2ccc(OC(C)=O)cc2)C3=O)c1`, “inactive”.
Still for that read-out and setting: in the case of `COCC(=O)N(C)C[C@H]1Oc2cc(Br)ccc2S(=O)(=O)N([C@H](C)CO)C[C@H]1C` it was “inactive”; in that of `Cc1cc(C)c(S(=O)(=O)Nc2c(C)n(C)n(-c3ccccc3)c2=O)cc1[N+](=O)[O-]`, “inactive”.
Regarding `O=C(NCc1ccncc1)C(=O)NCC1OCCN1S(=O)(=O)c1ccc(Br)cc1` (centres undefined), the Potency result was “inactive”.
On the same count and under the same terms, as for `Cc1nc2c(c(C)nn2-c2ccccc2)c(C)c1C`, the entry is “inactive”.
Still for that read-out and setting: as for `O=C(O)c1ccccc1OCc1ccccc1Cl`, the entry is “inactive”.
On the same count and under the same terms, as for `CC(C)OCCCNC(=O)c1ccc(C2SCC(=O)N2Cc2ccco2)cc1` (centres undefined), the entry is “inactive”; as for `CC(NC(=S)Nc1ccc(OC(F)F)cc1)c1ccc(F)cc1` (centres undefined), 14.6 µM (active).
In the case of `O=C(OCC(=O)N1CCN(C(=O)c2ccco2)CC1)c1cccc(O)c1`, the Potency entry is “inactive”.
In the case of `O=C(NCCc1c[nH]c2ccc(Cl)cc12)c1ccc([N+](=O)[O-])cc1`, the Potency entry is “inactive”.
Turning to `CC(C)N(Cc1ccccc1)C(=S)Nc1ccc(OC(F)F)cc1`, the Potency result was “inactive”.
The same measure, in the same setting: as for `COc1cc(C(=O)N2CCOC23CCN(Cc2ccccc2)CC3)cc(OC)c1OC`, the entry is “inactive”.
Turning to `COc1ccccc1CNC(=O)CCCCn1c(=O)c2ccccc2n(CC(=O)Nc2cc(Cl)ccc2C)c1=O`, the Potency was 18.4 µM (active).
Still for that read-out and setting: as for `O=C(Nc1cccc(Br)c1)C1CC(=O)N(C2CCCC2)C1` (centres undefined), the entry is “inactive”.
With `C=CCNC(=O)c1ccc2c3n(nc2c1)-c1ccc(C)cc1CO3`, the Potency is 20.6 µM (active).
The same measure, in the same setting: as for `COc1cc(/C=C/C(=O)Nc2ccc(OC)c(S(=O)(=O)N3CCOCC3)c2)ccc1OCC#N`, the entry is “inactive”; as for `CC(=O)Nc1c(C)nn(-c2ccccc2)c1N1CCC(C(=O)Nc2cc(Cl)ccc2C)CC1`, “inactive”.
`CCOC(=O)N1CCN(S(=O)(=O)c2ccc(Br)cc2)CC1`: the Potency entry was “inactive”.
Still for that read-out and setting: in the case of `Cc1nn2cc(-c3ccc(Cl)cc3)cnc2c1Br` it was “inactive”.
On the same count and under the same terms, as for `Cc1cc(C)cc(NC(=O)c2cccc(NC(=O)C3C4CC5OC(=O)C3C5C4)c2)c1` (centres undefined), the entry is “inactive”.
On the same count and under the same terms, in the case of `Cc1ccc(NC(=O)Nc2sc3nc4n(c(=O)c3c2C)CCC(C)CC4)c(Cl)c1` (centres undefined) it was 11.6 µM (active); in that of `O=C(O)CCn1c(SCc2cc(=O)n3ccccc3n2)nc2ccsc2c1=O`, “inactive”; in that of `Cc1cc(N)n(-c2ccc(S(=O)(=O)N3CCCC3)cc2[N+](=O)[O-])n1`, “inactive”.
On to `CN(C)C(=O)[C@@H]1C[C@@H](Sc2nc3ccccc3[nH]2)CN1Cc1ccc(Cl)cc1`, for which the activity change, negative = growth inhibition was 0.0416% [at 9.04 µM] (inactive).
As to `CN1CCN(Cc2nc3cc(NC(=O)COc4ccc([N+](=O)[O-])cc4)ccc3n2C)CC1`, the Potency entry was “inactive”.
Regarding `O=S(=O)(c1cccc(-c2nnc3n2CCCCC3)c1)N1CCOCC1`, the Potency result was “inactive”.
The same measure, in the same setting: as for `COc1ccc(CCNC(=O)CC2SC(=Nc3cc(C)cc(C)c3)NC2=O)cc1OC` (centres undefined), the entry is “inactive”.
The same measure, in the same setting: as for `CCC(C)N1C(=O)S/C(=C/c2ccc(Sc3nc4ccccc4[nH]3)o2)C1=O` (centres undefined), the figure is 14.6 µM (active); as for `COc1cc2cc(C(=O)N/N=C/c3cccc(OC)c3OC)[nH]c2cc1OC`, “inactive”; as for `O=C(CCCOc1ccccc1)NNC(=O)c1ccc(Cl)cc1`, “inactive”.
On the same count and under the same terms, in the case of `O=C(CN1CCOCC1)N/N=C/c1ccc(-c2ccc(Br)cc2)o1` it was “inactive”; in that of `O=C(COC(=O)c1ncc(Cl)c(Cl)c1Cl)NC1CCS(=O)(=O)C1` (centres undefined), “inactive”.
With `Cc1nc(-c2ccccc2)sc1C(=O)/C=C/N(C)C`, the Potency is 23.1 µM (active).
As to `c1ccc(CN2CCC(N=C3NN=C(c4ccc5c(c4)OCCO5)CS3)CC2)cc1`, the Potency result was “inactive”.
On the same count and under the same terms, as for `O=S(=O)(ON(c1ccccc1)S(=O)(=O)c1ccccc1)c1ccccc1`, the entry is “inactive”; as for `CCNCc1cc2cc(C)ccc2[nH]c1=O`, 18.4 µM (active); as for `FC(F)(F)c1cccc(Nc2ncnc3ccccc23)c1`, 11.6 µM (active).
Same read-out and setting: as for `CCOC(=O)CCCNC(=O)CN1C(=O)NC(CCc2ccccc2)C1=O` (centres undefined), the entry is “inactive”.
For `C=CCOc1nc2c(c(=O)n(C)c(=O)n2C)n1Cc1ccc(Cl)cc1Cl`, the Potency was 18.4 µM (active).
On the same count and under the same terms, in the case of `O=C(NCCCn1ccnc1)C1CCCN(S(=O)(=O)c2cc(Cl)ccc2Cl)C1` (centres undefined) it was “inactive”; in that of `CC(C)(C(=O)NO)c1ccccc1`, “inactive”; in that of `O=C1N(Cc2ccc3c(c2)OCO3)c2ccccc2C1(O)c1c[nH]c2ccccc12` (centres undefined), 18.4 µM (active).
Same read-out and setting: as for `O=c1ccc(S(=O)(=O)N2CCCC2)cn1Cc1nc(-c2ccccc2)no1`, the entry is “inactive”; as for `Cc1ccccc1CN1CCC(CNC(=O)c2cc3ccc4cccnc4c3[nH]2)CC1`, 16.4 µM (active).
On the same count and under the same terms, in the case of `O=C(c1ccc(=O)oc1)N1CCC(C(O)(c2ccccc2)c2ccccc2)CC1` it was “inactive”; in that of `COCCN(C(=O)CC1CCCCC1)c1c(N)n(CC(C)C)c(=O)[nH]c1=O`, “inactive”.
